High-throughput results: PubChem BioAssay, several laboratories
This is a sample that favours compounds with a hit; in the whole collection about 32% have one here.
CYP2C9 inhib – human CYP2C9 inhibition | 96,000 tested, 20% active | P11712 | inhibition, % at 5 µM | CYP2C9 Supersomes, luciferin-H conversion, luminescence | AID 777;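 active means blocking of liver enzyme CYP2C9 beyond about 50% at 5 µM, limit read from the data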
Target sequence (P11712 whole entry, looked up): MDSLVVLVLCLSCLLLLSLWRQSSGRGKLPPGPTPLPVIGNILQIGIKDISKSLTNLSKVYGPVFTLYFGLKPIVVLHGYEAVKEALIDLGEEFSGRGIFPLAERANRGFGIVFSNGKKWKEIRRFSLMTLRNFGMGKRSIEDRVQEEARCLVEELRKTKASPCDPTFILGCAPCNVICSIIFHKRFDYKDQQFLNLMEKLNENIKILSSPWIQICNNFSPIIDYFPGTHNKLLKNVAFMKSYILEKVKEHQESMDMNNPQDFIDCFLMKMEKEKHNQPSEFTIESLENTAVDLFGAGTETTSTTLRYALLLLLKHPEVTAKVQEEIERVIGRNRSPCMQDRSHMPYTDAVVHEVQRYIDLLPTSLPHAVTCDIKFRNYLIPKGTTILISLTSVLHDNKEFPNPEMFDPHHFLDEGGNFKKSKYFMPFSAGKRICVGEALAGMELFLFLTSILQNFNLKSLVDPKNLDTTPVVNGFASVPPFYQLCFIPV
CYP2C19 act – increases human CYP2C19 enzyme activity | P33261 | recombinant CYP2C19, luciferin-H EGE luminescence; hits give high values; 0 = fully inhibited enzyme, 1 = untreated enzyme | activation factor at 5 µM | 96,000 tested, under 10 active | AID 1025;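 active means activation factor of at least 2 at 5 µM in the primary screen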
CYP2C9 act – CYP2C9 (human) activation | P11712 | recombinant CYP2C9, luciferin-H conversion, luminescence; hits give high values; factor 1 = untreated enzyme, 0 = blocked | activation factor at 5 µM | 96,000 tested, 1.4% active;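 active means activation factor of 2 or more for CYP2C9 at a 5 µM dose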
PostGolgi ctrl – yeast control strain growth, post-Golgi counter-screen | 98,000 tested, 5% active | efflux-deficient yeast background strain, growth absorbance A615, 16 h | inhibition, % at 10 µM
PostGolgi yeast – growth inhibition of a yeast mutant, post-Golgi transport screen. post-Golgi transport phenotypic cell assay. inhibition, % at 10 µM. 98,000 tested, 0.9% active. AID 739;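 further: yeast cells grown in 1536-well plates; yeast grown about 18 h at 30C before absorbance read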
CYP2C19 inh – blocks human cytochrome P450 2C19. 96,000 tested, 21% active. P33261. CYP2C19 Supersomes, luciferin-H EGE luminescence, 30 min. AID 778. inhibition, % at 5 µM;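 active means CYP2C19 inhibition above a set limit at 5 µM in the primary screen, cut at about 50% in these data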
Hits are given with their value; . = inactive; / = no result given. Unless noted, no stated cut-off is given here; in the data, active means inhibition above about 30%; inactive means the rest.

SMILES	CYP2C9 inhib	CYP2C19 act	CYP2C9 act	PostGolgi ctrl	PostGolgi yeast	CYP2C19 inh
CCOc1ccc(NC(=O)C2CCCCN2S(=O)(=O)c2ccccc2)cc1 (stereo not drawn)	.	.	.	.	.	75
COC(=O)C(F)(F)Sc1c(C)[nH]c2ccccc12	/	/	/	.	.	/
O=C(CCN1C(=O)COc2ccccc21)NCCC1=CCCCC1	.	.	.	.	.	62.6
OC(COc1ccc2ccccc2c1)CN1CCN(c2ccc(F)cc2)CC1 (stereo not drawn)	.	.	.	.	.	51
c1ccc(OCc2nn3c(Cn4cnc5ccccc54)nnc3s2)cc1	.	.	.	41.6	.	.
CCn1c(C)cc(/C=C2\SC(=O)N(CC(=O)Nc3ccc(C)c(C)c3)C2=O)c1C	.	.	.	.	.	57.1
C=CCn1c(SCC(=O)N2CCN(c3ccccc3)CC2)nnc1-c1ccco1	.	.	.	.	.	.
COc1cccc(CNC(=O)C2CCN(S(=O)(=O)N3CCCC3)CC2)c1	.	.	.	.	.	.
CCCc1nccn1S(=O)(=O)c1cc(OC)ccc1OC	56	.	.	.	.	90
CCOC(=O)CSc1nc(N)c(C#N)c(-c2ccc(OC)cc2)c1C#N	.	.	.	.	.	60.1
COc1ccc2[nH]cc(C(=O)CN(C)CCc3ccc(OC)c(OC)c3)c2c1	91	.	.	.	.	85
Cc1ccc(C2=CC(c3cccs3)n3nnnc3N2)cc1 (stereo not drawn)	82	.	.	.	.	97
O=c1[nH]c2ccc(S(=O)(=O)N3CCN(c4ccccc4)CC3)cc2[nH]c1=O	.	.	.	.	.	.
CC1CCN(CCOc2cc(Cl)ccc2Cl)CC1	.	.	.	.	49	.
c1ccc(CSCc2cn3ccsc3n2)cc1	.	.	.	.	.	.
COc1ccc(S(=O)(=O)N2CCCN(S(=O)(=O)c3ccc(OC)cc3C)CC2)c(C)c1	.	.	2.1	.	.	.
Cc1c(N=Cc2c(O)n(Cc3ccco3)c(=O)c3ccccc23)c(=O)n(-c2ccccc2)n1C	81	.	.	/	/	56
C(=N\n1cnnc1)/c1ccccn1	.	.	.	.	.	.
COc1cc(/C=N/NC(=O)c2cnn3c(C)cc(-c4ccccc4)nc23)ccc1O	.	.	.	34	.	.
O=C(O)c1ccc2c(c1)C(=O)N(Cc1ccccc1)C2=O	.	.	.	.	.	.
O=C(COc1ccccc1O)Nc1ccc(Cl)cc1	60	.	.	.	.	88
CCc1ccc2nc(N3C(=O)C(O)=C(C(=O)c4ccco4)C3c3cccs3)sc2c1 (stereo not drawn)	/	/	/	36	.	/
O=C(O)C1C2C=CC(C2)C1C(=O)Nc1ccc(C(=O)N2CCCCC2)cc1 (stereo not drawn)	.	.	.	.	.	.
CC1=C(C(=O)NCc2ccco2)C2(CCC(C)CC2)OC1=O (stereo not drawn)	.	.	.	.	.	.
COc1ccc(CCN2C(=NC(=O)CC(C)C)SC3CS(=O)(=O)CC32)cc1 (stereo not drawn)	56.1	.	.	.	.	82.1
SMILES	CYP2C9 inhib	CYP2C19 act	CYP2C9 act	PostGolgi ctrl	PostGolgi yeast	CYP2C19 inh
CC(=O)Nc1ccc(Oc2ncccn2)cc1	.	.	.	/	/	.
O=C(c1cc(=O)c2ccccc2o1)N1CCCc2ccccc21	.	.	.	.	.	.
CCOC(=O)c1cccc(NC(=O)c2ccco2)c1	.	.	.	.	.	.
COc1ccc(C(=O)NC2CCCCCC2)cc1S(=O)(=O)Nc1ccc(Br)cc1	.	.	.	.	.	.
Cn1c(=O)oc2cc(S(=O)(=O)N3CCC(C(=O)N4CCN(c5ccccc5)CC4)CC3)ccc21	.	.	.	.	.	.
N#CC(/C(=N/S(=O)(=O)c1cccs1)c1ccccc1)c1nc2ccccc2[nH]1 (stereo not drawn)	94.8	.	.	.	.	.
COc1cc(OC)c(OC)cc1CN1CCN(c2ccccc2OC)CC1	.	.	.	.	.	.
COc1ccccc1C1C(C(=O)c2cc3ccccc3o2)=C(O)C(=O)N1CCN1CCOCC1 (stereo not drawn)	.	.	.	.	.	.
Cn1cccc1/C=N/n1c(-c2ccc(C(C)(C)C)cc2)n[nH]c1=S	.	.	.	36.8	.	.
Cc1cc(C)n2cc(CSc3nnnn3-c3ccccc3)nc2n1	.	.	.	.	.	.
CC(C)CNC(=O)C1CCCN1S(=O)(=O)c1ccc(Cl)cc1 (stereo not drawn)	.	.	.	.	.	.
COc1cc(-c2nc3cnccn3c2Nc2c(C)cccc2C)ccc1O	53	.	.	.	.	99
Cc1ccccc1NC(=O)c1nc[nH]c1C(=O)NCc1ccccc1	.	.	.	53	.	.
